The subject of the test is A549. Put plainly: relative viability (normalised to negative control = 1, bortezomib = 0) (fraction); higher = less cytotoxic. To be noted: inflammatory serum-free RHB-A with cytokines + LPS, 5 d + 24 h CellTiter-Blue. On the procedure:
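A549 KRAS-mutant NSCLC cells, pre-treated 5 µM GSK126 or vehicle (DMSO), were seeded at 250 cells/well in 384-well plates in serum-free RHB-A medium with inflammatory cytokines/LPS and treated with Selleck kinase inhibitor and NCI oncology compounds at 30 or 300 nM in triplicate, refreshed at 48 h. Viability was read by CellTiter-Blue after 5 d plus 24 h and normalised per plate with cellHTS2 (mean of bortezomib positive control = 0, mean of negative control = 1).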
Background: Alamar Blue is a resazurin reagent that responds to reducing activity.

The mark [1] stands for this setting: compound 30 nM, GSK126 pretreatment: 5 uM GSK126.
[2] abbreviates: compound 30 nM, GSK126 pretreatment: none (vehicle).
The mark [3] stands for this setting: compound 300 nM, GSK126 pretreatment: 5 uM GSK126.
Setting [4] is: compound 300 nM, GSK126 pretreatment: none (vehicle).

The record followed here is the supplement of paper PMC6279402.

Where a name gives a salt, the structure may show the parent alone. ± gives the standard deviation of the averaged measurements.

For the compound `CC1(C)CNc2cc(NC(=O)c3cccnc3NCc3ccncc3)ccc21` [Motesanib Diphosphate], the relative viability reads like this: under setting [1], 0.917 ± 0.035; under setting [2], 0.864 ± 0.062; under setting [3], 0.937 ± 0.14; under setting [4], 0.918 ± 0.06.
The corresponding values for `CC(=O)c1c(C)c2cnc(Nc3ccc(N4CCNCC4)cn3)nc2n(C2CCCC2)c1=O` are 0.89 ± 0.074, 0.913 ± 0.063, 0.903 ± 0.087 and 0.931 ± 0.064.
The like results for `Cn1c(Nc2ccc(C(F)(F)F)cc2)nc2cc(Oc3ccnc(-c4ncc(C(F)(F)F)[nH]4)c3)ccc21` were, in that order, 0.826 ± 0.12, 0.699 ± 0.17, 0.427 ± 0.11 and 0.347 ± 0.037.
Turning to `Cc1cc(C(=O)NOCCO)c(Nc2ccc(I)cc2F)n(C)c1=O`, the relative viability reads like this: under setting [1], 0.137 ± 0.0076; under setting [2], 0.158 ± 0.004; under setting [3], 0.0557 ± 0.021; under setting [4], 0.0366 ± 0.01.
The corresponding values for `Cc1ccc(-c2cc(C(F)(F)F)nn2-c2ccc(S(N)(=O)=O)cc2)cc1` [Celecoxib] are 0.842 ± 0.065, 0.787 ± 0.09, 0.783 ± 0.13 and 0.908 ± 0.14.
For `Cn1cc(C2=C(c3ccc(Cl)cc3Cl)C(=O)NC2=O)c2ccccc21`, the relative viability is, setting by setting: under setting [1], 0.787 ± 0.042; under setting [2], 0.778 ± 0.046; under setting [3], 0.695 ± 0.079; under setting [4], 0.802 ± 0.05.
With `COc1cc(OC)c(/C=C/S(=O)(=O)Cc2ccc(OC)c(NCC(=O)O)c2)c(OC)c1`, the relative viability under setting [1] was determined as 0.4 ± 0.058, the relative viability under setting [2] was 0.303 ± 0.018, the relative viability under setting [3] is 0.352 ± 0.015 and the relative viability under setting [4] came to 0.245 ± 0.035.
As for `CCc1c2c(nc3ccc(OC(=O)N4CCC(N5CCCCC5)CC4)cc13)-c1cc3c(c(=O)n1C2)COC(=O)[C@]3(O)CC` [Irinotecan HCl; Irinotecan hydrochloride], the relative viability came to 0.898 ± 0.038 under setting [1], 0.895 ± 0.018 under setting [2], 0.931 ± 0.037 under setting [3] and 0.917 ± 0.031 under setting [4].
The corresponding values for `Cc1[nH]c(/C=C2\C(=O)Nc3ccccc32)c(C)c1CCC(=O)O` are 0.78 ± 0.0017, 0.775 ± 0.032, 0.786 ± 0.08 and 0.772 ± 0.029.
The like results for `COc1cc(N2CCC(N3CCN(C)CC3)CC2)ccc1Nc1ncc(Cl)c(Nc2ccccc2S(=O)(=O)C(C)C)n1` were, in that order, 0.545 ± 0.012, 0.605 ± 0.022, 0.211 ± 0.019 and 0.259 ± 0.028.
